Results filed as inconclusive are left out. A structure can be active in one record and inactive in another. Calls of active or inactive are those of the source. Unless noted, calls come from the whole dose curve; as a rule, active = well fitted curve in the direction sought with a large enough effect in the repeat runs; inconclusive = weak or mixed curves; inactive = no such curve, though single readings can be large; an effect the other way counts as inactive or inconclusive.

Test [1] in a line: qHTS assay to test for compound auto fluorescence at 535 nm (green) in HEK293 cells (AID 720680). In general terms: qHTS replaces the single test concentration by a dilution series.
Test [2] is described as follows: qHTS assay to test for compound auto fluorescence at 460 nm (blue) in HEK293 cell free culture (AID 720681). Note: potency is the fitted concentration of half-maximal effect. The essentials:
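Test compounds were pinned into cell-free culture medium (DMEM with 10% FBS) and fluorescence was read directly at Ex/Em 405/460 nm. Signals were expressed as fluorescence equivalents of triamterene, with DMSO vehicle as control.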

A short description of test [3]: qHTS assay to test for compound auto fluorescence at 535 nm (green) in HEK293 cell free culture (AID 720682). The method, boiled down: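 Steps: dispense DMEM/10% FBS into empty wells; pin in compound or DMSO; measure fluorescence at 485/535 nm. Values are fluorescein equivalents.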
Test [4] in a line: qHTS assay to test for compound auto fluorescence at 590 nm (red) in HepG2 cell free culture (AID 720684). The essentials: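 Ex 540 / Em 590 nm read of compound in cell-free MEM (10% FBS). Rose Bengal sodium reference.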
Test [5] is described as follows: qHTS assay to test for compound auto fluorescence at 460 nm (blue) in HepG2 cell free culture (AID 720685). Note: potency is the fitted concentration of half-maximal effect. The method, boiled down: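 Cell-free plates of MEM plus 10% FBS received 23 nL compound or DMSO vehicle; blue-channel (405/460 nm) intensity scored against triamterene as reference fluorophore.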
A short description of test [6]: qHTS assay to test for compound auto fluorescence at 535 nm (green) in HepG2 cell free culture (AID 720686).
Test [7] is described as follows: qHTS assay to test for compound auto fluorescence at 460 nm (blue) in HepG2 cells (AID 720687). Note: potency is the fitted concentration of half-maximal effect. The method, boiled down:
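Cells (2,000/well in MEM with 10% FBS) attached overnight at 37 C, then were exposed to compound or DMSO for 1 hr at 37 C, 5% CO2. Fluorescence read at Ex/Em 405/460 nm, expressed as triamterene-equivalent signal.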

Test [8] can be described thus: qHTS assay to identify small molecule antagonists of the glucocorticoid receptor (GR) signaling pathway - cell viability counter screen (AID 720693). Note: nearly all actives have a fitted effect of over 55% in size.
The nature of test [9]: qHTS assay for identifying genotoxic compounds that show differential cytotoxicity against isogenic chicken DT40 cell lines with known DNA damage response pathways - Rev3 mutant cell line (AID 743014). Note: nearly all actives have a fitted effect of over 55% in size. Note: potency is the fitted concentration of half-maximal effect.
Test [10] is described as follows: qHTS assay for identifying genotoxic compounds that show differential cytotoxicity against isogenic chicken DT40 cell lines with known DNA damage response pathways - Rad54/Ku70 mutant cell line (AID 743015). Note: nearly all actives have a fitted effect of over 60% in size.
A short description of test [11]: qHTS assay to identify small molecule antagonists of the androgen receptor (AR) signaling pathway - cell viability counter screen (AID 743033; note: nearly all actives have a fitted effect of over 45% in size).
Test [12] concerns the target Androgen receptor (Homo sapiens) (UniProt P10275). Put plainly: qHTS assay to identify small molecule agonists of the androgen receptor (AR) signaling pathway (AID 743036; active = well fitted activation curve with a large enough effect in the signal ratio in the repeat runs, with a control signal flat, not every such curve was filed as active; the % refers to the signal ratio; note: potency is the fitted concentration of half-maximal effect). The essentials:
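Reporter line: GeneBLAzer AR-UAS-bla-GripTite (HEK293). Steps: plate cells, 4 h rest, add compounds, 16 h at 37C, add LiveBLAzer B/G substrate, 2 h at RT, read fluorescence.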

For test [13] the target is unchanged. Put plainly: qHTS assay to identify small molecule agonists of the androgen receptor (AR) signaling pathway using the MDA cell line (AID 743040; note: nearly all actives have a fitted effect of over 20% in size). The method, boiled down: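 Cell-based luciferase reporter: MDA-kb2, MMTV promoter (AR + GR response elements). 16 h compound exposure at 37C; ONE-Glo, 30 min RT, luminescence.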
Test [14] shares this target. Put plainly: qHTS assay to identify small molecule antagonists of the androgen receptor (AR) signaling pathway using the MDA cell line (AID 743042; note: nearly all actives have a fitted effect of over 55% in size). The method, boiled down: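 MDA-kb2 cells (human breast carcinoma, stably carrying an MMTV-luciferase reporter responsive to AR and GR) were plated at 3,000 cells/well and preincubated 5 hr at 37C, then given compound plus R1881 agonist for 16 h. ONE-Glo luminescence was read.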

Test [15] is described as follows: qHTS assay to test for compound auto fluorescence at 590 nm (red) in HEK293 cell free culture (AID 720683). The essentials: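 Tox21 10K library compounds were pinned into cell-free DMEM with 10% FBS and fluorescence was read at excitation 540 nm. Activity is expressed as Rose Bengal sodium equivalency.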
Test [16] addresses Glucocorticoid receptor (Homo sapiens) (UniProt P04150). Put plainly: qHTS assay to identify small molecule agonists of the glucocorticoid receptor (GR) signaling pathway (AID 720691; active = well fitted activation curve with a large enough effect in the signal ratio in the repeat runs, not every such curve was filed as active; the % refers to the signal ratio). The essentials:
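Steps: seed GR-bla HeLa cells, incubate 4 h at 37 C/5% CO2; pin-transfer DMSO-dissolved compounds; incubate 18 h at 37 C; add LiveBLAzer B/G FRET substrate; after 2 h at room temperature, measure fluorescence.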

A short description of test [17]: qHTS assay to identify small molecule antagonists of the androgen receptor (AR) signaling pathway using the MDA cell line - cell viability counter screen (AID 743041; note: nearly all actives have a fitted effect of over 45% in size). The method, boiled down: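 In this qHTS counter assay, fluorescence intensity after CellTiter-Fluor addition indicated viability of MDA-kb2 AR-luc cells given compounds and R1881 for 16 h at 37C.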

The nature of test [18]: qHTS assay for identifying genotoxic compounds that show differential cytotoxicity against isogenic chicken DT40 cell lines with known DNA damage response pathways - wild type cell line (AID 743012). Note: nearly all actives have a fitted effect of over 60% in size. Note: potency is the fitted concentration of half-maximal effect. The essentials:
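Cytotoxicity in repair-proficient parental chicken DT40 cells serves as the comparator for Rad54/Ku70- and Rev3-deficient lines. Cells were exposed to compounds for 40 h at 37 C/5% CO2, and ATP-based luminescence (CellTiter-Glo) measured viability.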

Test [19] addresses Glucocorticoid receptor (Homo sapiens) (UniProt P04150). Nature of the test: qHTS assay to identify small molecule antagonists of the glucocorticoid receptor (GR) signaling pathway (AID 720692; active = well fitted inhibition curve with a large enough effect in the signal ratio in the repeat runs, not every such curve was filed as active; the % refers to the signal ratio). The method, boiled down:
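Antagonism was scored as loss of dexamethasone-driven (5 nM final) reporter signal in HeLa cells bearing a glucocorticoid response element–beta-lactamase construct, after 18 h compound exposure at 37 C and 2 h FRET substrate loading.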

The target of test [20] is Androgen receptor (Homo sapiens) (UniProt P10275). Put plainly: qHTS assay to identify small molecule antagonists of the androgen receptor (AR) signaling pathway (AID 743035; active = well fitted inhibition curve with a large enough effect in the signal ratio in the repeat runs, not every such curve was filed as active; the % refers to the signal ratio). The method, boiled down:
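Steps: seed AR-UAS-bla GripTite HEK293 cells, incubate 4 h at 37C; pin in test compound, then add agonist R1881; incubate 16 h at 37C; add LiveBLAzer B/G FRET substrate, 2 h at room temperature; read fluorescence.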
Tags give direction and shape of the fitted curve or compound fluorescence and quenching.

Glucocorticoid receptor (Homo sapiens), sequence (P04150 whole entry, looked up): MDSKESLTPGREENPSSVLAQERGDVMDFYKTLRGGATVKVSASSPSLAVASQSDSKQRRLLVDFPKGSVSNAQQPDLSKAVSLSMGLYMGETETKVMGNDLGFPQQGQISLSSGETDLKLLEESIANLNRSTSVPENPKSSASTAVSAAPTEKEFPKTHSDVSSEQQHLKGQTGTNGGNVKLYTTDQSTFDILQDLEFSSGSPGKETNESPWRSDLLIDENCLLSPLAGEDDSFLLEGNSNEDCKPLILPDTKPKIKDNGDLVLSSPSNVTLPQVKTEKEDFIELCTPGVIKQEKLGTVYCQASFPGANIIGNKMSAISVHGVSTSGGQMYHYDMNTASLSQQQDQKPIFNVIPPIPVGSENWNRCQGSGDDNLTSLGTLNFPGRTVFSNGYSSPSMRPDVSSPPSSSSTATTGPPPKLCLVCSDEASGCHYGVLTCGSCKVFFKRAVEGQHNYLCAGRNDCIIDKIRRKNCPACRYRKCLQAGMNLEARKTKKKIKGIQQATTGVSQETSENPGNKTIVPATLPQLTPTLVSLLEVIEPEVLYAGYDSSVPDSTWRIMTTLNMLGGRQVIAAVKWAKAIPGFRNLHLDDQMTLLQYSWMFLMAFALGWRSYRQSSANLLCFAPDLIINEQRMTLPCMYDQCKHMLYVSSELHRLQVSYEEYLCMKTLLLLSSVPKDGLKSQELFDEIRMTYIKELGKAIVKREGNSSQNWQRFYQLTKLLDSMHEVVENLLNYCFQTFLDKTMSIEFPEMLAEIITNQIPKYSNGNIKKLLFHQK
Androgen receptor (Homo sapiens), sequence (P10275 whole entry, looked up): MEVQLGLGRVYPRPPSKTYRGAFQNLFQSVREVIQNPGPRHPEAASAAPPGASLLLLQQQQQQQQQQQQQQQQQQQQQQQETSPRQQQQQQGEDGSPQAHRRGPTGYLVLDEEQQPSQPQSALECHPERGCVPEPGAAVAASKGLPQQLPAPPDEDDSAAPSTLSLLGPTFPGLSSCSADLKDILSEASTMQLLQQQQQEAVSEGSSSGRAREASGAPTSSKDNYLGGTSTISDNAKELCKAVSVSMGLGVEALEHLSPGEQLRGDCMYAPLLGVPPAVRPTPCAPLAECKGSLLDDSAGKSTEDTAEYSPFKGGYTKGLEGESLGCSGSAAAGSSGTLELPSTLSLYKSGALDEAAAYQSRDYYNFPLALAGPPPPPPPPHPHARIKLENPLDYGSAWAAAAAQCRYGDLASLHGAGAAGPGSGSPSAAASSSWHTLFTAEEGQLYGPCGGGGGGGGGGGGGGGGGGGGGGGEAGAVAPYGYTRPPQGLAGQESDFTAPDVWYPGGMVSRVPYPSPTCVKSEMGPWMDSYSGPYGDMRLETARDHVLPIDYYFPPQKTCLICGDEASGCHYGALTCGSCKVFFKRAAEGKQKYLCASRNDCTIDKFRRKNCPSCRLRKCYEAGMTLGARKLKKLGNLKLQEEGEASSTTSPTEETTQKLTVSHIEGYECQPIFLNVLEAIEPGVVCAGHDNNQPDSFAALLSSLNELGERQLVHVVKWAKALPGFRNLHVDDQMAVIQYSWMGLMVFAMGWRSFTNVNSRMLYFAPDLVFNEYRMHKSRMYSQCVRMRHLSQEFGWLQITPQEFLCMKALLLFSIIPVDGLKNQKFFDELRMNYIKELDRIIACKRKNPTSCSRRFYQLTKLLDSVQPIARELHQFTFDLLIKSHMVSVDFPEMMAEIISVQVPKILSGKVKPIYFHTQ

As to `O=S(=O)(O)c1ccc(Nc2nc(Nc3ccc(/C=C/c4ccc(Nc5nc(Nc6ccc(S(=O)(=O)O)cc6)nc(N(CCO)CCO)n5)cc4S(=O)(=O)O)c(S(=O)(=O)O)c3)nc(N(CCO)CCO)n2)cc1`, the Potency result in test [1], in test [3], in [4], in [6], in [8] and in test [9] was “inactive” throughout. In addition, the Potency result in test [10], in test [11] and in [14] was “inactive” throughout. Moreover, the Potency is 25.1 µM (active) in test [2], 35.5 µM [fluorescent] (active) in [5], 35.5 µM [fluorescent] (active) in [7] and 33.1 µM (active) in [12]. Further, the compound was classed as inactive in test [13].
Regarding `COc1cc(C)ccc1O`, the Potency result in [1], in [2], in [15], in test [4], in [5] and in test [6] was “inactive” throughout. Further, the Potency entry in [7], in [16], in test [8], in test [9], in test [10] and in [11] was “inactive” throughout. Moreover, the Potency entry in test [17] was “inactive”.
With `CCN(CCN)c1cccc(C)c1`, the Potency result in [1], in test [2], in test [3], in test [4], in test [5] and in [6] was “inactive” in each case. In addition, the Potency entry in test [7], in [8], in test [10] and in test [11] was “inactive” throughout. In addition, the Potency in test [18] was 69.2 µM (active) and inactive.
Regarding `CCOC(=O)NNc1ccc(N(CC)CC(C)O)nn1` (stereo not given), the Potency entry in test [1], in [2], in test [3], in test [4], in test [5] and in test [6] was “inactive” in each case. Also, the Potency result in test [7], in test [8] and in [11] was “inactive” in each case. Moreover, the Potency in [9] was 23.7 µM (active).
On to `NC(=O)c1cccc([N+](=O)[O-])c1`, for which the Potency result in test [1], in test [2], in test [15], in [4], in test [5] and in test [6] was “inactive” each time. Moreover, the Potency result in test [7], in test [16], in test [19], in test [8], in [18] and in test [9] was “inactive” throughout. Also, the Potency entry in [10], in test [11], in [20], in test [17] and in test [14] was “inactive” each time. Also, the compound was called inactive in [13].
Consider `CCCCOC(=O)CC`, for which the Potency entry in test [1], in test [2], in test [4], in [5], in test [6] and in test [7] was “inactive” each time. Besides, the Potency result in [16], in test [19], in test [8], in [18], in [11] and in test [17] was “inactive” each time.
As to `COC(=O)c1ccccc1OC`, the Potency entry in [1], in test [2], in test [15], in test [4], in test [5] and in [6] was “inactive” in each case. Further, the Potency result in test [16], in test [8], in test [9], in test [10], in test [11] and in [17] was “inactive” each time.
For `COC(=O)c1ccccc1C`, the Potency result in test [1], in [2], in [15], in [4], in test [5] and in [6] was “inactive” throughout. Also, the Potency result in test [7], in [16], in [19], in test [8], in test [18] and in test [9] was “inactive” each time. Also, the Potency result in test [10], in test [11] and in test [17] was “inactive” in each case.

Source of the values: PubChem BioAssay (Tox21).
